For 40 compounds, growth results are on record in PubChem BioAssay (NCI).

This is part of a sample that, as a whole, favours compounds with a hit. Of some 83,000 tested, about 20% had one in any assay.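 In brief: 96-well plates, 48 h treatment, single concentration, percent growth endpoint.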 Active and inactive are the calls of the source.

This experiment deals with SK-MEL-2 melanoma. Briefly: NCI-60 one-dose screen, 48 h (100 = growth as untreated, 0 = no growth, -100 = all killed). Particulars: 10 µM unless noted. Here is the method:
Growth inhibition of the SK-MEL-2 human tumor cell line is measured as a screen for anti-cancer activity. Cells are grown in 96 well plates and exposed to the test compound for 48 hours. Compounds are tested at a single concentration, which is 10^-5 M for most compounds. The reported endpoint is percent growth (GI% or GIPRCNT), where numbers from 0 - 100% represent growth inhibition, and numbers from -100% - 0 represent cell death. For example, a value of 40 represents 60% growth inhibition. A value of 0 means no net growth occurred over the course of the experiment. A value of -40 indicates 40% of cells at the beginning of the experiment died by the end of the experiment. A value of -100 means all cells are dead at the end of the experiment.
NCI-60 Human Tumor Cell Lines Screen was performed using the standard one-dose NCI protocol, which is described in more detail at https://dtp.cancer.gov/discovery_development/nci-60/default.htm.
Compounds with GIPRCNT values below 10 were considered active. Activity score was based on GIPRCNT using the following formula: […]
Score is 0 for GIPRCNT values of 100 or above, 50 for GIPRCNT values of 0, and 100 for GIPRCNT values of -100.
On to `CCOc1ccc(C(=O)O)cc1`, for which the growth was 109% (inactive).

For `COc1cc(CC#N)c([N+](=O)[O-])cc1OC`, the growth is 109% (inactive).

Take `CCCNS(=O)(=O)c1ccc(Cl)cc1`: the growth was 106% (inactive).

As for `CN(C)c1ncnc2c1cnn2C`, the growth was 110% (inactive).

In the case of `O=C(O)CC1=CCCCC1`, the growth was 119% (inactive).

Turning to `C/C(Cc1ccccc1)=N\O`, the growth was 104% (inactive).

On to `NC(CSSCC(N)C(=O)O)C(=O)O` (stereo not given), for which the growth is -8.58% (active).

Regarding `CC1(c2ccccc2)CO1` (stereo not given), the growth was 107% (inactive).

`COC1(OC)C2(Cl)C(Cl)=C(Cl)C1(Cl)C1COCC12` (stereo not given): the growth is 89.7% (inactive).

`CC1=CC(=Nc2ccc(N(C)C)cc2)C=C(C)C1=O`: the growth was 110% (inactive).

Regarding `CC(=O)Nc1ncc(S(=O)(=O)c2ccc([N+](=O)[O-])cc2)s1`, the growth was 119% (inactive).

As for `CC(c1ccccc1)N1C(=O)CSC1=S` (stereo not given), the growth is 1.02% (active).

Turning to `CCCc1cccc(CCC)c1NC(=O)Nc1cc(Cl)cc(Cl)c1`, the growth was 106% (inactive).

Turning to `C=CC(C)C(C)(C)O` (stereo not given), the growth was 100% (inactive).

For `c1ccc2[nH]c(Cc3nc4ccccc4[nH]3)nc2c1`, the growth is 121% (inactive).

As for `O=C(O)c1ccccc1Cc1ccc2c(c1)CCCC2`, the growth is 113% (inactive).

`COc1cccc2c1Cc1ccccc1-2`: the growth is 110% (inactive).

With `COC1OC(COC(C)=O)C(OC(C)=O)C(OC(C)=O)C1OC(C)=O` (stereo not given), the growth is 101% (inactive).

With `CC(C)(CC(=O)O)CC(=O)O`, the growth is 107% (inactive).

For the compound `Cc1ccc(C)c(CN(C)C)c1O`, the growth was 143% (inactive).

Turning to `CCCC(=O)CC(=O)c1ccccc1`, the growth is 78.5% (inactive).

Consider `COC1=C(OC)C(=O)C(SC/C=C(\C)CCCC(C)CCCC(C)CCCC(C)C)=CC1=O` (stereo not given), for which the growth was -11.3% (active).

With `Cc1ccc(NCN2C(=O)c3ccccc3C2=O)c(C)n1`, the growth is 124% (inactive).

With `O=C1NC(=O)C(c2ccccc2)O1` (stereo not given), the growth was 90.1% (inactive).

For `Nc1ccn(C2CC(N)C(CO)O2)c(=O)n1` (stereo not given), the growth was 122% (inactive).

On to `c1ccc(Nc2ccccn2)nc1`, for which the growth was 95% (inactive).

With `O=S(Cc1ccccc1)/C(=C/NC(=S)Nc1cc(Cl)ccc1Cl)c1ccccc1` (stereo not given), the growth is 101% (inactive).

Turning to `Nc1cc(F)ccc1[N+](=O)[O-]`, the growth is 114% (inactive).

In the case of `CCC(=O)Oc1c(C)cc(O)c2ccccc12`, the growth was 90.4% (inactive).

Regarding `N#C/C(=C\NC(=S)N=Nc1c(O)[nH]c2ccccc12)c1nc2ccccc2s1`, the growth is 105% (inactive).

As to `C/C(O)=C(/C=N\C(=S)Nc1ccc(S(=O)(=O)Nc2nccs2)cc1)C(=O)Nc1ccccc1C`, the growth is 115% (inactive).

As for `Nc1ccccc1SC1CC(=O)N(c2ccc(Cl)c(Cl)c2)C1=O` (stereo not given), the growth is 12.9% (inactive).

`COc1ccc(NNS(=O)(=O)O)cc1`: the growth is 103% (inactive).

`C(=C\c1ccncc1)/c1ccncc1`: the growth was 88.2% (inactive).

Regarding `CCOC(=O)/C(C)=C\c1ccc(OC)c(OC)c1`, the growth was 112% (inactive).

For `CCC(=O)C1C(=O)c2ccccc2C1=O`, the growth is 102% (inactive).

In the case of `Nc1nc2nnc(-c3ccccc3)c(-c3ccccc3)n2n1`, the growth was -2.91% (active).

In the case of `C1CCc2onc(-c3noc4c3CCCCC4)c2CC1`, the growth was 120% (inactive).

Regarding `CCCCCCCCCCCCCCCCCC(=O)NCCNC(=O)CCCCCCCCCCCCCCCCC`, the growth is 90.2% (inactive).

In the case of `Cn1/c(=N\N=C\c2ccccc2OCCO)sc2ccccc21`, the growth is 104% (inactive).
